# PubChem BioAssay (EPA / NIEHS)
# Records with an inconclusive call do not appear. Activity calls are given as the source filed them. Rule for the calls, unless noted: active = hit-call score of the fitted dose curve at least 0.9, where 1 is the maximum; inconclusive = response in the unintended direction; inactive = score below 0.9.
# Legend:
# [1] = read-out: Fatty Acid-Binding Protein 1 (FABP1), FABP1 (gene 2168); test: LTEA_HepaRG_FABP1: Life Technologies and Expression Analysis (LTEA) Assay for Fatty Acid-Binding Protein 1 (FABP1) using HepaRG (AID 2283494; active = hit-call score of the fitted dose curve at least 0.9, where 1 is the maximum; inactive = score below 0.9); conditions: mRNA level, 48 h; actives raise or lower the signal
# In short: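 Differentiated human HepaRG cells exposed 48 h in serum-free induction medium to eight half-log concentrations up to 100 uM (0.5% DMSO), duplicate. FABP1 mRNA by qRT-PCR, normalised to ACTB, GAPDH, POLR2A; bidirectional fitting against DMSO.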
# [2] = read-out: Hypoxia-inducible factor 1-alpha (Homo sapiens) (UniProt Q16665); test: LTEA_HepaRG_HIF1A: Life Technologies and Expression Analysis (LTEA) Assay for Hypoxia-inducible factor 1 (HIF1A) Trancription factor using HepaRG (AID 2283503; active = hit-call score of the fitted dose curve at least 0.9, where 1 is the maximum; inactive = score below 0.9); conditions: mRNA level, 48 h; actives raise or lower the signal
# In short: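 Differentiated HepaRG cells in serum-free induction medium exposed 48 h, in duplicate, to 8-point half-log series from 100 uM in 0.5% DMSO. HIF1A mRNA measured by TaqMan qRT-PCR, normalized to ACTB/GAPDH/POLR2A, fitted bidirectionally versus DMSO.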
# [3] = system: zebrafish Estrogen Receptor (ESR2B), gene 317733; test: ATG_zfER2b_XSP1: Attagene TRANS-FACTORIAL Multi-Species (XSP1) HepG2 Assay for zebrafish Estrogen Receptor (ESR2B) (AID 2283773)
# In short: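 HepG2 cells transiently transfected with GAL4-UAS reporter units for chimeric zebrafish ER2b-Gal4, with 3 nM 6-alpha-fluorotestosterone present; reporter mRNA measured 24 h after dosing by RT-PCR and capillary electrophoresis, gain versus DMSO.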
# [4] = system: frog Estrogen Receptor (ESR2), gene 100174814; test: ATG_frER2_XSP1: Attagene TRANS-FACTORIAL Multi-Species (XSP1) HepG2 Assay for frog Estrogen Receptor (ESR2) (AID 2283774)
# In short: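 HepG2 cells transiently transfected with GAL4-UAS reporter units expressing chimeric frog ER-Gal4; 3 nM 6-alpha-fluorotestosterone present. After 24 h dosing, reporter mRNA quantified by RT-PCR and capillary electrophoresis; gain-of-signal fitted relative to DMSO.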
# [5] = system: zebrafish Estrogen Receptor (ESR2A), gene 317734; test: ATG_zfER2a_XSP1: Attagene TRANS-FACTORIAL Multi-Species (XSP1) HepG2 Assay for zebrafish Estrogen Receptor (ESR2A) (AID 2283778)
# In short: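 HepG2 cells transiently transfected with GAL4-UAS reporter units driven by a zebrafish ESR2A–Gal4 chimera; 24 h compound exposure with 3 nM 6-alpha-fluorotestosterone present. Reporter mRNA measured by RT-PCR with fluorescent capillary electrophoresis, fitted positive versus DMSO.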
# [6] = ATG_M_19_XSP1: Attagene TRANS-FACTORIAL Multi-Species (XSP1) HepG2 Assay for M19 Transcription Factor (Internal Marker) (AID 2283798)
# In short: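 HepG2 cells transiently transfected with multiplexed GAL4-UAS reporter units, dosed 24 h with 3 nM 6-alpha-fluorotestosterone present for partial AR stimulation. Reporter mRNA measured by RT-PCR with capillary electrophoresis; gain-of-signal fitted relative to DMSO.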
# [7] = ATG_M_32_XSP1: Attagene TRANS-FACTORIAL Multi-Species (XSP1) HepG2 Assay for M32 Transcription Factor (Internal Marker) (AID 2283799)
# In short: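 HepG2 cells transiently transfected with multi-species TRANS reporter units, dosed 24 h with 3 nM 6-alpha-fluorotestosterone present. Internal-marker reporter mRNA quantified by RT-PCR and capillary electrophoresis; positive-direction fit versus DMSO.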
# [8] = system: zebrafish Peroxisome Proliferator-activated Receptor gamma (PPARg), gene 557037; test: ATG_zfPPARg_XSP1: Attagene TRANS-FACTORIAL Multi-Species (XSP1) HepG2 Assay for zebrafish Peroxisome Proliferator-activated Receptor gamma (PPARg) (AID 2283801)
# In short: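 HepG2 cells transiently transfected with GAL4-UAS reporter units including a zebrafish PPARg–GAL4 chimera, dosed 24 h with 3 nM 6-alpha-fluorotestosterone present. Reporter mRNA quantified by RT-PCR, FAM labelling, HpaI digestion and capillary electrophoresis; induction versus DMSO.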
# [9] = system: turtle Thyroid Hormone Receptor, alpha (TRa), gene 101949057; test: ATG_trTRa_XSP1: Attagene TRANS-FACTORIAL Multi-Species (XSP1) HepG2 Assay for turtle Thyroid Hormone Receptor, alpha (TRa) (AID 2283806)
# In short: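 HepG2 cells transiently transfected with GAL4-UAS reporter units and chimeric receptor-Gal4 constructs, with 3 nM 6-alpha-fluorotestosterone present. Reporter mRNA was quantified 24 h after dosing by RT-PCR, 6-FAM labelling and capillary electrophoresis; gain of signal versus DMSO.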
# [10] = target: human Thyroid hormone Receptor beta (TRb), THRB (gene 7068) (UniProt P10828); test: ATG_hTRb_XSP1: Attagene TRANS-FACTORIAL Multi-Species (XSP1) HepG2 Assay for human Thyroid hormone Receptor beta (TRb) (AID 2283808)
# In short: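 HepG2 cells transiently transfected with reporter units driving GAL4-UAS reporters for chimeric NR-Gal4 proteins; 24 h chemical exposure with 3 nM 6-alpha-fluorotestosterone present. Reporter mRNA quantified by RT-PCR and capillary electrophoresis, gain of signal versus DMSO.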
# [11] = target: zebrafish Thyroid Hormone Receptor beta (TRb), thrb (gene 30607) (UniProt Q9PVE4); test: ATG_zfTRb_XSP1: Attagene TRANS-FACTORIAL Multi-Species (XSP1) HepG2 Assay for zebrafish Thyroid Hormone Receptor beta (TRb) (AID 2283809)
# In short: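 HepG2 cells transiently transfected with multiplexed GAL4-UAS reporter units expressing chimeric zebrafish TRb–Gal4. Dosed 24 h with 3 nM 6-alpha-fluorotestosterone present; reporter mRNA measured by RT-PCR, HpaI digestion and capillary electrophoresis; gain of signal versus DMSO.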
# [12] = ATG_XTT_Cytotoxicity_XSP1: Cytotoxicity Assessment in the Attagene TRANS-FACTORIAL Multi-Species (XSP1) HepG2 Assay (AID 2283810)
# In short: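 XTT viability readout taken at 24 hours post-dosing in HepG2 liver cells co-treated with 3 nM 6-alpha-fluorotestosterone. Signal loss relative to DMSO controls reflects cytotoxicity.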
# [13] = ATG_M_06_XSP2: Attagene TRANS-FACTORIAL Multi-Species (XSP2) HepG2 Assay for M06 Transcription Factor (Internal Marker) (AID 2283811);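 note: hits are increases in signal above the DMSO baseline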
# In short: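 HepG2 cells transiently transfected with GAL4-UAS multiple reporter units, medium containing 3 nM 6-alpha-fluorotestosterone and 1.5 nM norgestrel; reporter mRNA measured 24 hours post-dosing by RT-PCR and capillary electrophoresis. Internal background marker, gain of signal vs DMSO.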
# [14] = system: frog Estrogen Receptor (ER2), gene 100174814; test: ATG_frER2_XSP2: Attagene TRANS-FACTORIAL Multi-Species (XSP2) HepG2 Assay for frog Estrogen Receptor (ER2) (AID 2283828)
# In short: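 HepG2 cells transiently transfected with multiplexed GAL4-UAS reporter units expressing chimeric frog ER2–Gal4 protein; reporter mRNA measured 24 h after chemical dosing by RT-PCR, fluorescent labeling and capillary electrophoresis. Gain-of-signal fitted relative to DMSO baseline.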
# [15] = target: Peroxisome proliferator-activated receptor gamma (Homo sapiens) (UniProt P37231); test: ATG_hPPARg_XSP2: Attagene TRANS-FACTORIAL Multi-Species (XSP2) HepG2 Assay for human Peroxisome Proliferator-activated Receptor gamma (PPARg) (AID 2283829);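 note: actives raise reporter mRNA above DMSO so AC50 reflects PPARg activation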
# In short: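 Transient MRTU transfection, HepG2; TRANS format (exogenous NR-Gal4 chimeras). 24 h chemical exposure with 3 nM 6-alpha-fluorotestosterone and 1.5 nM norgestrel present. Readout: reporter mRNA via RT-PCR/CE fluorescence, up-direction vs DMSO.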
# [16] = target: mouse Peroxisome Proliferator-activated Receptor gamma (PPARg), Pparg (gene 19016) (UniProt P37238); test: ATG_mPPARg_XSP2: Attagene TRANS-FACTORIAL Multi-Species (XSP2) HepG2 Assay for mouse Peroxisome Proliferator-activated Receptor gamma (PPARg) (AID 2283830);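 note: hits are gains in reporter mRNA above DMSO so AC50 marks activation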
# In short: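 HepG2 cells transiently transfected with GAL4-UAS reporter units for chimeric NR-Gal4 proteins including mouse PPARg, exposed 24 h; medium contained 3 nM 6-alpha-fluorotestosterone and 1.5 nM norgestrel. Reporter mRNA quantified by RT-PCR, HpaI digestion and capillary electrophoresis, vs DMSO.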
# [17] = system: zebrafish Peroxisome Proliferator-activated Receptor gamma (PPARg), gene 557037; test: ATG_zfPPARg_XSP2: Attagene TRANS-FACTORIAL Multi-Species (XSP2) HepG2 Assay for zebrafish Peroxisome Proliferator-activated Receptor gamma (PPARg) (AID 2283833);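 note: actives increase reporter signal over DMSO so AC50 reflects activation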
# In short: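 Transfect HepG2 with multiplexed GAL4-UAS reporter constructs; dose chemical 24 h; isolate RNA, reverse-transcribe, PCR-amplify, label and digest reporter products; resolve by capillary electrophoresis. Activity taken as increase over DMSO.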
# [18] = system: turtle Thyroid Hormone Receptor, alpha (TRa), gene 101949057; test: ATG_trTRa_XSP2: Attagene TRANS-FACTORIAL Multi-Species (XSP1) HepG2 Assay for turtle Thyroid Hormone Receptor, alpha (TRa) (AID 2283834);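 note: hits raise reporter mRNA over the DMSO baseline so AC50 marks activators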
# In short: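 Readout: reporter mRNA induction, fluorescence after RT-PCR, HpaI digestion and capillary electrophoresis. Transiently transfected HepG2, exogenous NR-Gal4 chimera driving GAL4-UAS reporter, 24 h compound exposure. Activity fitted upward relative to DMSO baseline.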
# [19] = ATG_M_61_XSP2: Attagene TRANS-FACTORIAL Multi-Species (XSP2) HepG2 Assay for M61 Transcription Factor (Internal Marker) (AID 2283835; active = hit-call score of the fitted dose curve at least 0.9, where 1 is the maximum; inactive = score below 0.9;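 note: active means a rise in signal above the DMSO baseline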)
# In short: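 HepG2 cells transiently transfected with multiple GAL4-UAS reporter units; reporter mRNA measured 24 h after dosing by RT-PCR, fluorescent labelling and capillary electrophoresis. Medium contained 3 nM 6-alpha-fluorotestosterone and 1.5 nM norgestrel; internal marker, DMSO baseline.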
# [20] = target: human Thyroid hormone Receptor alpha (TRa), THRA (gene 7067) (UniProt P10827); test: ATG_hTRa_XSP2: Attagene TRANS-FACTORIAL Multi-Species (XSP2) HepG2 Assay for human Thyroid hormone Receptor alpha (TRa) (AID 2283838)
# In short: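 HepG2 cells were transiently transfected with GAL4-UAS reporter units for chimeric human TRa-Gal4 and dosed for 24 hours, with 3 nM 6-alpha-fluorotestosterone and 1.5 nM norgestrel present. Reporter mRNA was quantified by RT-PCR, FAM labelling and capillary electrophoresis, with gain of signal fitted versus DMSO.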
# Chain of zebrafish Thyroid Hormone Receptor beta (TRb), thrb (gene 30607) (Q9PVE4 whole entry, looked up, the tested form may be a part): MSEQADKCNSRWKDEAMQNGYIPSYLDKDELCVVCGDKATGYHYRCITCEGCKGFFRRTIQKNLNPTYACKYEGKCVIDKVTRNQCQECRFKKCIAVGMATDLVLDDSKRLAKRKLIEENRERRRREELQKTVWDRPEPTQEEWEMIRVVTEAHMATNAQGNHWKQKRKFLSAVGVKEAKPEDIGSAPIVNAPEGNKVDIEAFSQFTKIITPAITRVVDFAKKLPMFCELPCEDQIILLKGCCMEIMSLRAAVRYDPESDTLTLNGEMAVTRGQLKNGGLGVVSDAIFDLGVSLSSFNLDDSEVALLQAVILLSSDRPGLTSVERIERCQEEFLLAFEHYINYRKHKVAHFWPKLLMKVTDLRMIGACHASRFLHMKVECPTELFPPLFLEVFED
# Chain of Hypoxia-inducible factor 1-alpha (Homo sapiens) (Q16665 whole entry, looked up): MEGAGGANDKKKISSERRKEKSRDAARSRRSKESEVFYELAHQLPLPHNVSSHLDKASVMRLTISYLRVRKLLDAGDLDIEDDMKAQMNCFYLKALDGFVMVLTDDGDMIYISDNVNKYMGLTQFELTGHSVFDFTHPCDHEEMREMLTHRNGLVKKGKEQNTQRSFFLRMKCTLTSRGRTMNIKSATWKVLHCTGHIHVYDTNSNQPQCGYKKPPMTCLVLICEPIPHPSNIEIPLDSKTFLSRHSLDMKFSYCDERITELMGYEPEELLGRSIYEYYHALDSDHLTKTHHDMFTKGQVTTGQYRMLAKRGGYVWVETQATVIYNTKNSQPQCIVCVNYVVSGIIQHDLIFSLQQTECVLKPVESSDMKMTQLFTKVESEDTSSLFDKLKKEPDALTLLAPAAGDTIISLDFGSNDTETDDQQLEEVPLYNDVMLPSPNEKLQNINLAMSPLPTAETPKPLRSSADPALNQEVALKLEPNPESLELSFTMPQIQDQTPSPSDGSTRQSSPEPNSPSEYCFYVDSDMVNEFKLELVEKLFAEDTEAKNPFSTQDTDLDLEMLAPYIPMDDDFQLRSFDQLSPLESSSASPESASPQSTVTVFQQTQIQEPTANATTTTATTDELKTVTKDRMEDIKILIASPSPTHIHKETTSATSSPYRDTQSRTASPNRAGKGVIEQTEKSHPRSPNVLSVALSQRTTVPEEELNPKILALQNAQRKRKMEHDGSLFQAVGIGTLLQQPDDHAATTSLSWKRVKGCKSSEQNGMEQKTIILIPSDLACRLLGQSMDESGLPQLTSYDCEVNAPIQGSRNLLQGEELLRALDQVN
# Chain of human Thyroid hormone Receptor beta (TRb), THRB (gene 7068) (P10828 whole entry, looked up, the tested form may be a part): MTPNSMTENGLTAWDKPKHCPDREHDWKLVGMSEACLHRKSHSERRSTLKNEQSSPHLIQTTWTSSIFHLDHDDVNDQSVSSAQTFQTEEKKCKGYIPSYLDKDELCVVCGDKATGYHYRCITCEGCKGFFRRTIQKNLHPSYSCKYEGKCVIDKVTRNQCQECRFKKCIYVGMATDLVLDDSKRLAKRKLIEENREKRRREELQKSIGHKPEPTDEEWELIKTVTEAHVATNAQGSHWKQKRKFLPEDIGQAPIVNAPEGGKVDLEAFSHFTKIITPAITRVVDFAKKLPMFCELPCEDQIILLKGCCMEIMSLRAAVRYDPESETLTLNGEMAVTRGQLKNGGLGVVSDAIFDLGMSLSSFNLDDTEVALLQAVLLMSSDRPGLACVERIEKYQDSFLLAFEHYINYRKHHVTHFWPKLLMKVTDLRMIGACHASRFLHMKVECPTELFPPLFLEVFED
# Chain of mouse Peroxisome Proliferator-activated Receptor gamma (PPARg), Pparg (gene 19016) (P37238 whole entry, looked up, the tested form may be a part): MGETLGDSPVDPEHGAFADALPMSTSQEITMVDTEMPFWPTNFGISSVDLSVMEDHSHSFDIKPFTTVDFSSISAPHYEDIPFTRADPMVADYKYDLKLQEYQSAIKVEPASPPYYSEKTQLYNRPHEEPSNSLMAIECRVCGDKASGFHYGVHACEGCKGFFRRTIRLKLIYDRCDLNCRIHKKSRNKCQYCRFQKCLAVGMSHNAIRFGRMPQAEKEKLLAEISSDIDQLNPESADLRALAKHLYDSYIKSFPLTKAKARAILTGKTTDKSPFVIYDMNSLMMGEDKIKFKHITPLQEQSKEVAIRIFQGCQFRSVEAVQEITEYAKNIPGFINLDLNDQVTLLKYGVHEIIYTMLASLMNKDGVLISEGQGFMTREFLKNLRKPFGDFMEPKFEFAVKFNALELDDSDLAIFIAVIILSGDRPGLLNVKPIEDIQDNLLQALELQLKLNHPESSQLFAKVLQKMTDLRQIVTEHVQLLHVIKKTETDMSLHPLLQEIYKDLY
# Chain of human Thyroid hormone Receptor alpha (TRa), THRA (gene 7067) (P10827 whole entry, looked up, the tested form may be a part): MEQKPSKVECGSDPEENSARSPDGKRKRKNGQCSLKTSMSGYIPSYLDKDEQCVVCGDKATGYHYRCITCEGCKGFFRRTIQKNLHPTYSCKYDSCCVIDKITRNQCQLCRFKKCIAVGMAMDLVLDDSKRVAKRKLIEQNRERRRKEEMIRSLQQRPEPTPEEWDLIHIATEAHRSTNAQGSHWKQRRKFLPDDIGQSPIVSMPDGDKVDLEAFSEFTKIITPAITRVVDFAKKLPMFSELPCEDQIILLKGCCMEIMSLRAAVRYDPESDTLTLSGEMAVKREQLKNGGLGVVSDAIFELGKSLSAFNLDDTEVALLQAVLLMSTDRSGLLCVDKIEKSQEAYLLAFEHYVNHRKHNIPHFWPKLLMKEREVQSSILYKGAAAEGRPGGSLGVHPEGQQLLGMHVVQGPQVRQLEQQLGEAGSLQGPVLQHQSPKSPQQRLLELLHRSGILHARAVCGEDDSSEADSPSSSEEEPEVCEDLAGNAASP
# Chain of Peroxisome proliferator-activated receptor gamma (Homo sapiens) (P37231 whole entry, looked up, the tested form may be a part): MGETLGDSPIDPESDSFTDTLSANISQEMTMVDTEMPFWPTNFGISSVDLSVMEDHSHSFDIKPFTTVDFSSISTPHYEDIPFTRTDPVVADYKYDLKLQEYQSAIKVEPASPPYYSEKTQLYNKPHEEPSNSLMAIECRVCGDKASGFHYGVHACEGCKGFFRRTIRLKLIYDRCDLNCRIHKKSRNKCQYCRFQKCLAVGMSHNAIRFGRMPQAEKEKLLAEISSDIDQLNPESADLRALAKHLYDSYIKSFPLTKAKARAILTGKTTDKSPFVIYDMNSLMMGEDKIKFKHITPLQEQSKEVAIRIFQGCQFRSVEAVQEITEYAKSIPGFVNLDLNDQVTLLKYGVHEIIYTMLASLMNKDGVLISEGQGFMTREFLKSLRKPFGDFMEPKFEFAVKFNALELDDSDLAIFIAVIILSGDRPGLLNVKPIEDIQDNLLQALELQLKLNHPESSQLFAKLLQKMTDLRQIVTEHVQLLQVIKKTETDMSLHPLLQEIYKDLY
compound,measurement,setting,value
N#CCCCCC#N,outcome,[1],inactive
same,outcome,[2],inactive
CC(C)(c1cc(Cl)c(O)c(Cl)c1)c1cc(Cl)c(O)c(Cl)c1,AC50,[3],9.75 µM (active)
same,AC50,[4],3.55 µM (active)
same,AC50,[5],2.02 µM (active)
same,outcome,[6],inactive
same,outcome,[7],inactive
same,outcome,[8],inactive
same,outcome,[9],inactive
same,outcome,[10],inactive
same,outcome,[11],inactive
same,outcome,[12],inactive
same,outcome,[13],inactive
same,AC50,[14],5.92 µM (active)
same,AC50,[15],3.94 µM (active)
same,AC50,[16],3.81 µM (active)
same,outcome,[17],inactive
same,outcome,[18],inactive
same,outcome,[19],inactive
same,outcome,[20],inactive
O=[N+]([O-])c1ccc(Cl)cc1,outcome,[1],inactive
same,outcome,[2],inactive
CC(C)CCCCCCCOC(=O)c1ccccc1C(=O)OCCCCCCCC(C)C,outcome,[4],inactive
same,outcome,[5],inactive
same,outcome,[6],inactive
same,outcome,[7],inactive
same,outcome,[8],inactive
same,outcome,[9],inactive
same,outcome,[10],inactive
same,outcome,[11],inactive
same,outcome,[14],inactive
same,AC50,[18],100 µM (active)
same,outcome,[20],inactive
CC(=O)c1cc2c(cc1C)C(C)(C)C(C)CC2(C)C (stereo not given),AC50,[3],25.5 µM (active)
same,outcome,[12],inactive
same,outcome,[13],inactive
same,AC50,[15],41.9 µM (active)
same,AC50,[16],49.4 µM (active)
same,outcome,[17],inactive
same,outcome,[19],inactive
